About 83,000 compounds went through this panel and 20% of them were active in at least one assay; those are over-represented in the sample as a whole.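 Step 1: grow cells in 96-well plates. Step 2: add test compound at a single concentration. Step 3: incubate 48 h. Step 4: record percent growth.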 Activity calls are given as the source filed them. The calls were made as follows: active = growth percent below 10; inactive = the rest. Starred links: 1 amine or outer side, 2 acyl side, 3 side chain; linkers in the order of their positions; H or OH if unused. Positions of bridges follow the written chain, without caps; N, C: chain ends. Non-standard residues stand in square brackets, D forms with d. Residues, ends and D or L forms follow the SMILES beside them. Chains are numbered I, II in the order given. Actinocin(9to1) = Cc1c2oc3c(C)ccc(C(=O)[*:1])c3nc-2c(C(=O)[*:2])c(N)c1=O; aThr = C[C@H](O)[C@H](N)C(=O)O; NMeV = CN[C@H](C(=O)O)C(C)C; Sar = CNCC(=O)O
Legend:
Test in all cases: NCI-60 one-dose screen, 48 h (100 = growth as untreated, 0 = no growth, -100 = all killed)
OVCAR-8 ovarian = settings: 10 µM
OVCAR-5 ovarian = test system: OVCAR-5 ovarian
OVCAR-4 ovarian = test system: OVCAR-4 ovarian
SK-OV-3 ovarian = test system: SK-OV-3 ovarian
IGROV1 ovarian = test system: IGROV1 ovarian
OVCAR-3 ovarian = test system: OVCAR-3 ovarian
HS 578T breast = test system: HS 578T breast
NCI/ADR-RES ovarian = test system: NCI/ADR-RES ovarian
T-47D breast = test system: T-47D breast
BT-549 breast = test system: BT-549 breast
MDA-MB-435 melanoma = test system: MDA-MB-435 melanoma
SW-620 colon = test system: SW-620 colon
MCF7 breast = test system: MCF7 breast
HCC-2998 colon = test system: HCC-2998 colon
KM12 colon = test system: KM12 colon

Measured: growth

N#C/C(=C1C=C/C(=N\O)C(Cl)=C\1)c1ccccc1
active: MDA-MB-435 melanoma; 10 µM -43%
inactive: OVCAR-8 ovarian 43.2% | OVCAR-5 ovarian; 10 µM 64% | OVCAR-4 ovarian; 10 µM 57% | SK-OV-3 ovarian; 10 µM 37.5% | IGROV1 ovarian; 10 µM 53% | OVCAR-3 ovarian; 10 µM 39.6% | HS 578T breast; 10 µM 56.2% | NCI/ADR-RES ovarian; 10 µM 34% | T-47D breast; 10 µM 43.3% | BT-549 breast; 10 µM 110% | SW-620 colon; 10 µM 17.8% | MCF7 breast; 10 µM 14.8% | HCC-2998 colon; 10 µM 89.7% | KM12 colon; 10 µM 13.5%

COc1cc(C(C)(C)C)cc(OC)c1C(O)(c1c(OC)cc(C(C)(C)C)cc1OC)c1c(OC)cc(C(C)(C)C)cc1OC
active: OVCAR-8 ovarian -64.3% | OVCAR-5 ovarian; 10 µM -100% | OVCAR-4 ovarian; 10 µM -99.6% | SK-OV-3 ovarian; 10 µM -86.7% | IGROV1 ovarian; 10 µM 2.83% | OVCAR-3 ovarian; 10 µM -94.1% | HS 578T breast; 10 µM -33.3% | NCI/ADR-RES ovarian; 10 µM -56.8% | T-47D breast; 10 µM -30.2% | BT-549 breast; 10 µM -58.9% | MDA-MB-435 melanoma; 10 µM -45.3% | SW-620 colon; 10 µM -79.8% | MCF7 breast; 10 µM -88.6% | HCC-2998 colon; 10 µM -91.9% | KM12 colon; 10 µM -80.8%

CN1CCN(c2ccc3nc(-c4ccc5nc(-c6ccc(O)cc6)[nH]c5c4)[nH]c3c2)CC1
inactive: OVCAR-5 ovarian; 10 µM 61.9% | OVCAR-4 ovarian; 10 µM 89.8% | SK-OV-3 ovarian; 10 µM 84.4% | IGROV1 ovarian; 10 µM 112% | OVCAR-3 ovarian; 10 µM 66.4% | NCI/ADR-RES ovarian; 10 µM 130% | T-47D breast; 10 µM 39.2% | BT-549 breast; 10 µM 97.9% | MDA-MB-435 melanoma; 10 µM 52.5% | SW-620 colon; 10 µM 87.1% | MCF7 breast; 10 µM 34.5% | KM12 colon; 10 µM 106%

CSc1ccc2c(c1)C(N1CCN(C)CC1)Cc1ccccc1S2 (centres undefined)
inactive: OVCAR-8 ovarian 67.9% | OVCAR-5 ovarian; 10 µM 41.7% | OVCAR-4 ovarian; 10 µM 36.1% | SK-OV-3 ovarian; 10 µM 86.2% | IGROV1 ovarian; 10 µM 20.8% | OVCAR-3 ovarian; 10 µM 61.4% | HS 578T breast; 10 µM 39.8% | NCI/ADR-RES ovarian; 10 µM 49.2% | T-47D breast; 10 µM 43.3% | BT-549 breast; 10 µM 63.1% | SW-620 colon; 10 µM 54.4% | MCF7 breast; 10 µM 20.9% | KM12 colon; 10 µM 21.4%
active: MDA-MB-435 melanoma; 10 µM 7.17% | HCC-2998 colon; 10 µM -39.2%

Cc1cnc(/C=N\NC(N)=S)c2cccc(N)c12
active: OVCAR-3 ovarian; 10 µM 0.342% | T-47D breast; 10 µM 9.76% | MCF7 breast; 10 µM 9.29% | HCC-2998 colon; 10 µM -39.3%
inactive: OVCAR-8 ovarian 17.7% | OVCAR-5 ovarian; 10 µM 34.9% | OVCAR-4 ovarian; 10 µM 31.9% | SK-OV-3 ovarian; 10 µM 22.9% | HS 578T breast; 10 µM 69.1% | NCI/ADR-RES ovarian; 10 µM 10.9% | MDA-MB-435 melanoma; 10 µM 27.8% | SW-620 colon; 10 µM 35% | KM12 colon; 10 µM 27.9%

Nc1ccc2cc(Br)c3ccccc3c2c1
inactive: OVCAR-8 ovarian 84.8% | OVCAR-5 ovarian; 10 µM 79.9% | OVCAR-4 ovarian; 10 µM 56.7% | SK-OV-3 ovarian; 10 µM 81.1% | IGROV1 ovarian; 10 µM 82.2% | OVCAR-3 ovarian; 10 µM 74.6% | NCI/ADR-RES ovarian; 10 µM 67.2% | T-47D breast; 10 µM 28.8% | BT-549 breast; 10 µM 68.9% | MDA-MB-435 melanoma; 10 µM 66% | MCF7 breast; 10 µM 35.1% | HCC-2998 colon; 10 µM 47.7% | KM12 colon; 10 µM 32.6%

Cc1c2oc3c(C)ccc(C(=O)N[C@@H]4C(=O)N[C@H](C(C)C)C(=O)N5CCC[C@H]5C(=O)N(C)CC(=O)N(C)[C@@H](C(C)C)C(=O)O[C@H]4C)c3nc-2c(C(=O)N[C@@H]2C(=O)N[C@H](C(C)C)C(=O)N3CCC[C@H]3C(=O)N(C)CC(=O)N(C)[C@@H](C(C)C)C(=O)O[C@H]2C)c(N)c1=O (I: [aThr][dV]P[Sar][NMeV] / II: [aThr][dV]P[Sar][NMeV]; ester I:1-I:C, II:1-II:C; linker I:N-II:N via Actinocin(9to1))
active: OVCAR-5 ovarian; 10 µM -66.1% | OVCAR-4 ovarian; 10 µM -8.21% | IGROV1 ovarian; 10 µM -27.7% | OVCAR-3 ovarian; 10 µM 5.84% | HS 578T breast; 0.0025 µM -10.9% | NCI/ADR-RES ovarian; 10 µM -39.5% | T-47D breast; 10 µM -13.8% | BT-549 breast; 10 µM -45.4% | MDA-MB-435 melanoma; 10 µM -93.8% | SW-620 colon; 10 µM -27.9% | MCF7 breast; 10 µM -15.3% | KM12 colon; 10 µM 0.211%
inactive: OVCAR-5 ovarian; 0.0025 µM 50.9% | OVCAR-4 ovarian; 0.0025 µM 50.3% | SK-OV-3 ovarian; 0.0025 µM 92.8% | SK-OV-3 ovarian; 10 µM 14.8% | IGROV1 ovarian; 0.0025 µM 35.5% | OVCAR-3 ovarian; 0.0025 µM 70% | NCI/ADR-RES ovarian; 0.0025 µM 96.7% | T-47D breast; 0.0025 µM 53.6% | BT-549 breast; 0.0025 µM 27.5% | MDA-MB-435 melanoma; 0.0025 µM 41.6% | SW-620 colon; 0.0025 µM 32.8% | MCF7 breast; 0.0025 µM 12.2% | HCC-2998 colon; 0.0025 µM 15.2% | KM12 colon; 0.0025 µM 47.3%

Reference: PubChem BioAssay (NCI)
